Compound activity deposited in PubChem by several laboratories.
This is a sample that favours compounds with a hit; in the whole collection about 4.7% have one here.
ADAM10 inh: human ADAM10 inhibitors, primary screen, biochemical, QFRET, HTS | AID 720582, 2013 | inhibition, % at 7 µM | 0.62% of 370,000 active | Disintegrin and metalloproteinase domain-containing protein 10 (Homo sapiens), O14672 | recombinant ADAM10, EDANS/DABCYL FRET peptide cleavage, 3 h;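 active = inhibition above a per-campaign cutoff equal to the mean of compounds falling between control-based bounds plus 3 SD, cut at about 20% in these data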;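 also: 0% = DMSO wells while the 100% control is not disclosed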
MPTP inh: mitochondrial permeability transition pore inhibitors, primary screen, biochemical, isolated mouse mitochondria, absorbance; Ca2+ swelling absorbance, 30 min; inhibition, % at 10 µM; 1.4% of 360,000 active; AID 602449, 2012;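 active = inhibition of 50% or more, scaled per plate between neutral and stimulator controls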;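 also: 0% = DMSO wells given calcium and 100% = 1 mM EGTA wells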
proKLK7 act: proKLK7 zymogen activators, primary screen, biochemical, fluorescence intensity | activation, % at 7 µM | purified proKLK7, EDANS-DABCYL substrate fluorescence; 100% is mature enzyme control, 0% vehicle | Kallikrein-7 (Homo sapiens), P49862 | 0.9% of 370,000 active | AID 652039, 2013;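 active = activation above the mean of all tested compounds plus 3 SD, computed per campaign excluding outliers beyond control limits, cut at about 13% in these data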
Pemphigus Ab inh: inhibitors of pemphigus antibody binding to DSG3, primary screen, biochemical, bead-based, flow cytometry, scFv-GFP | Desmoglein-3 (Homo sapiens), P32926 | DSG3-coupled beads, scFv-anti-DSG3-GFP binding; active compounds read low | binding (percent of control), % at 10 µM | 0.48% of 310,000 active;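 active = binding more than 3 SD below its plate's average and above zero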;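 also: hits lower antibody fragment binding to DSG3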
ADAM17 inh: ADAM17 inhibitors, primary screen, biochemical, QFRET; Disintegrin and metalloproteinase domain-containing protein 17 (Homo sapiens), P78536; recombinant ADAM17, EDANS/DABCYL FRET peptide cleavage; inhibition, % at 6.95 µM; 0.83% of 370,000 active;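 active = inhibition above the mean of compounds lying between control limits plus 3 SD, set per campaign, cut at about 8.5% in these data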;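 also: 0% = DMSO-only wells as the low control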
rCAG RNA binder: binders of r(CAG) RNA repeats, primary screen, biochemical, fluorescence. r(CAG) RNA repeat, TO-PRO-1 dye displacement fluorescence. inhibition, % at 3 µM. 1.3% of 370,000 active;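 active = inhibition above the plate cutoff, the mean of all test compounds on that plate plus 3 SD, cut at about 35% in these data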;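 also: 0% = DMSO alone and 100% = 100 µM mitoxantrone as full dye displacement; higher means more dye released from RNA so lower well fluorescence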
Starred values were filed as active, the others as inactive; i = inactive; ? = inconclusive; . = no result given.

SMILES	ADAM10 inh	MPTP inh	proKLK7 act	Pemphigus Ab inh	ADAM17 inh	rCAG RNA binder
CN(C)S(=O)(=O)c1cccc(-n2sc3ccccc3c2=O)c1	12.5	2.0	-0.1	28.6*	5.9	7.8
CC(C)Oc1ccc(C(=O)Nc2ccc(NC(=O)c3ccco3)c(Cl)c2)cc1	-14.0	-1.4	0.3	54.1*	-3.6	5.2
CCCNC(=O)CCn1nc(-c2ccc(Cl)cc2)c2ccccc2c1=O	1.5	1.7	0.2	79.8*	0.0	-1.3
O=C(NCc1ccccc1)[C@H]1CCCN1C(=O)[C@H]1CCCN1C(=O)c1ccc(F)c(C(F)(F)F)c1	-14.5	.	-0.1	.	-5.5	-0.4
CCCN1C(=O)/C(=c2\sc3nc(=O)c(Cc4ccc(C)cc4)nn3c2=O)c2ccccc21	-1.6	0.9	-0.2	67.7*	-0.6	5.0
COC(=O)N1C(=O)[C@](c2ccsc2)(C(C)C)N1C(=O)OC	-4.3	-1.9	1.1	.	-1.9	-7.9
O=C(Nc1ccc(Cl)cc1Cl)c1cc2ccccc2o1	1.4	1.3	-0.1	96.3*	-2.9	4.4
O=C(N[C@@H](Cc1cccnc1)C(=O)N1CCC[C@H]1C(=O)NCc1ccccc1)c1ccc(Cl)c(Cl)c1	2.1	.	0.1	.	-0.3	0.9
CCCc1nnc(SCC(=O)NC2CC2)n1C	-6.7	-0.2	-0.4	.	-2.9	-2.3
COc1cccc(CN(C(=O)/C=C/c2ccco2)C2CCS(=O)(=O)C2)c1 (stereo not drawn)	0.8	0.7	0.5	102.9	-6.0	9.3
COC(=O)CCC/C=C1/SCC(NC(=O)c2ccccc2)C1=O (stereo not drawn)	0.8	-0.9	0.4	117.1	12.0*	29.2
CCOc1ccc(S(=O)(=O)Nc2ccc3c(c2)OCO3)cc1	-0.3	0.7	0.2	123.3	-1.9	1.6
CCOC(=O)C1CCCN(S(=O)(=O)c2ccc(C)cc2)C1 (stereo not drawn)	6.0	0.7	-0.2	.	-2.6	-5.4
O=C(Nc1ccc(C(=O)O)cc1)/C(=C\C=C\c1ccccc1)NC(=O)c1ccccc1Cl	-10.2	0.7	0.0	109.0	0.0	37.2*
COC(=O)Cc1cc(=O)n(-c2nc3ccccc3[nH]2)[nH]1	0.0	-3.7	0.1	95.7	1.3	42.3*
Oc1ccc(C=NN=Cc2ccco2)c(O)c1	-13.6	0.6	-9.1	98.8	-0.8	2.8
Clc1ccc(-c2cn3cccnc3n2)cc1Cl	i	-2.6	5.6	85.6	-243.4	6.1
CC1(C)C(/C=C/C=C/C=C/C=C2\N(CCCCS(=O)(=O)O)c3ccc4ccccc4c3C2(C)C)=[N+](CCCCS(=O)(=O)[O-])c2ccc3ccccc3c21	.	-5.6	.	33.0*	.	.
COc1ccc(-c2csc(Nc3ccc(S(N)(=O)=O)cc3)n2)cc1	-9.9	0.0	0.1	87.8*	-2.3	8.3
O=c1nc(-c2ccccc2)c2ccccc2[nH]1	-157.1	-1.4	9.1	87.6*	-53.6	-0.8
CC(=O)C(C(C)=O)c1c(Cl)c(O)c(O)c2c(C(=O)c3ccccc3)coc12	32.5*	3.4	-0.8	99.2	15.4*	9.0
O=c1c2ccccc2sn1-c1ccccc1	-10.2	5.4	0.1	?	-3.5	-1.9
COC(=O)[C@@]12C[C@@H](CC(=O)NCc3cccc(C(F)(F)F)c3)C(=O)N(Cc3cccc4ccccc34)C1=CCC(C)(C)C2	7.9	0.8	0.0	.	3.9	10.8
COCCN1C(=O)C2=C(C1=O)C1N(C)c3ccccc3[C@@]13C[C@@H](CO)N(C(=O)CCC(=O)OC)C3=N2 (stereo partly drawn)	-4.0	.	0.6	.	-1.5	2.7
Cc1ccc2nc(N3C(=O)C(O)=C(C(=O)c4ccc(C)o4)C3c3ccc(O)cc3)sc2c1 (stereo not drawn)	-0.7	-1.1	-0.2	117.3	-1.5	69.3*
SMILES	ADAM10 inh	MPTP inh	proKLK7 act	Pemphigus Ab inh	ADAM17 inh	rCAG RNA binder
Cc1cccc(NC(=O)c2cc(-c3cc(C)c(C)cc3O)n[nH]2)c1	7.7	0.4	-1.0	94.2	-2.5	3.5
Cc1ccc(-c2nc3ccccc3[nH]2)cc1NC(=O)c1ccc2c(c1)OCO2	9.8	1.7	1.1	102.0	-3.2	9.7
c1ccc(Nc2nc(-c3ccccc3)ns2)cc1	0.5	2.1	-0.3	58.3*	2.8	4.0
O=C(/C=C/c1cccc(F)c1)Nc1cc(S(=O)(=O)N2CCOCC2)ccc1N1CCCC1	0.6	-0.6	0.3	-24.2*	0.0	7.1
CC(C)OC(=O)[C@@H](Cc1ccccc1)N[C@H](/C=C/c1ccccc1)[C@@H](O)Cc1ccccc1	2.6	.	1.2	.	0.9	1.8
COc1ccc2c(c1)c(=O)oc1c(C)c(OC(C)C(=O)N[C@@H](Cc3c[nH]c4ccc(O)cc34)C(=O)O)ccc12 (stereo partly drawn)	-494.5	0.5	1.7	100.2	-132.7	68.6*
CC(C)[N+]1=C2C=CC=CC=C2SC12C([N+](=O)[O-])=CC(=[N+]([O-])[O-])C=C2[N+](=O)[O-] (stereo not drawn)	-2.1	2.4	-0.2	66.4*	-8.2	13.4
COc1ccc(C=O)cc1-c1cc(C(C)=O)c2n(c1=O)CCC2	-3.5	.	-1.0	.	-1.3	6.9
Cc1ccccc1C(=O)N1CCC(C(=O)Nc2ccccn2)CC1	-4.5	0.2	-0.8	112.7	-5.6	-7.4
O=S1(=O)N[C@H](Cc2ccccc2)COc2cc(F)ccc21	1.9	.	0.1	.	0.3	2.5
CCC(Cc1ccccc1)NS(=O)(=O)c1csc(C(N)=O)c1 (stereo not drawn)	-2.4	-1.3	-0.8	105.3	-3.4	-1.7
COc1cc(F)ccc1Oc1cccc2c1S(=O)(=O)N([C@H](C)c1ccccc1)C[C@@H](COCc1ccccc1)O2	-2.3	.	0.1	.	-1.5	1.8
COc1ccc(CC(=O)Nc2ccc(/C(C)=N/NC(=O)c3cccc([N+](=O)[O-])c3)cc2)cc1	7.7	-0.3	-0.3	77.5*	0.7	2.6
CC(c1ccccc1)n1cc(C(=O)N2CCCC2)nn1 (stereo not drawn)	-1.4	.	-0.4	.	0.1	-1.3
N#Cc1c(C(F)(F)F)cc(-c2ccccc2Cl)[nH]c1=O	i	27.2	9.9	108.0	i	37.0*
COc1ccc(C(=O)COC(=O)CNC(=O)c2ccc(Cl)cc2Cl)c(OC)c1	-2.4	-1.9	-0.1	101.7	-0.1	3.9
COc1ccc2nc(NC(=O)CSc3nc4cccnc4n3C)sc2c1	5.2	9.5	-0.1	83.6*	7.0	6.7
Oc1ccc(/C=N/Nc2nc(-c3cccnc3)nc3ccccc23)c(O)c1	0.6	8.9	-0.3	78.4*	0.5	30.7
